The text below walks through data of PubChem BioAssay (NCATS).

Each structure is given as a SMILES string. Results filed as inconclusive are left out. Entries that show only a call come without a potency. Activity calls are given as the source filed them. The call rests on the fitted dose curve; in most records, active means well fitted inhibition curve with a large enough effect; inconclusive means small, poorly fitted or top-dose-only effect; inactive means flat fitted curve, though single readings scatter.
Potency means the concentration at half of the fitted maximal effect.

A short description of the experiment: qHTS to identify inhibitors of the type 1 interferon - major histocompatibility complex class I in skeletal muscle: primary screen against the NCATS Pharmaceutical Collection (AID 1347407).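 Further: luminescence of HiBiT knocked into endogenous HLA-B as interferon-induced MHC class I level.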 The settings on record: human skeletal muscle cells, IFN-b-induced MHC-I HiBiT luminescence, 24 h; series mostly up to 45.9 µM. Put shortly: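 A qHTS format is used: 8-point, 1:5 compound series with 46 uM top final concentration, applied alongside 4 ng/ml IFN-beta to HLA-B*08:01-HiBiT knock-in myoblasts. Luminescence is measured after 24 h treatment.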
(qHTS replaces the single test concentration by a dilution series.)
On to `CC(=O)Nc1c(I)cc(I)c(C(=O)O)c1I`, for which the Potency entry was “inactive”.

For the molecule `CCCCOc1cc(C(=O)NCCN(CC)CC)c2ccccc2n1`, the Potency entry is “inactive”.

As for `CC(=O)OCC(=O)NCCCOc1cccc(CN2CCCCC2)c1`, the Potency entry is “inactive”.

As for `CC(=O)[C@H]1CC[C@H]2[C@@H]3C[C@H](C)C4=CC(=O)CC[C@]4(C)[C@H]3[C@@H](O)C[C@]12C`, the Potency entry was “inactive”.

For the molecule `c1ccc(CNCCNCc2ccccc2)cc1`, the Potency entry is “inactive”.

With `Cc1c(C)n(Cc2ccccc2)c2ccc(C(=O)OCCN(C)C)cc12`, the Potency entry was “inactive”.

Turning to `Cc1c(C(C)C)c(=O)n(-c2ccccc2)n1C`, the Potency entry is “inactive”.

With `CN=C(NC#N)Nc1ccc(C2=NNC(=O)CC2C)cc1` (stereo not given), the Potency result was “inactive”.

For the molecule `c1ccc(-c2ccc(C(c3ccccc3)n3ccnc3)cc2)cc1` (stereo not given), the Potency entry was “inactive”.

On to `Cc1cc(O)c(C(C)C)cc1Cl`, for which the Potency entry was “inactive”.

For `CCCCS(=O)(=O)N[C@@H](Cc1ccc(OCCCCC2CCNCC2)cc1)C(=O)O`, the Potency result was “inactive”.

As to `CC[C@@H](CO)NCCN[C@@H](CC)CO`, the Potency result is “inactive”.

With `CC1(C)O[C@@H]2C[C@H]3[C@@H]4C[C@H](F)C5=CC(=O)CC[C@]5(C)[C@H]4[C@@H](O)C[C@]3(C)[C@]2(C(=O)CO)O1`, the Potency result was “inactive”.

Turning to `Oc1c(I)cc(Cl)c2cccnc12`, the Potency entry was “inactive”.

Consider `Cc1c(N(C)CS(=O)(=O)O)c(=O)n(-c2ccccc2)n1C`, for which the Potency entry was “inactive”.

`CN1CCN(C(c2ccccc2)c2ccccc2)CC1`: the Potency result is “inactive”.

With `COc1cc(C(=S)N2CCOCC2)cc(OC)c1OC`, the Potency entry was “inactive”.

For `COc1ccc(OC)c(C(O)CNC(=O)CN)c1` (stereo not given), the Potency entry is “inactive”.

`Cc1c(C(N)=O)cc([N+](=O)[O-])cc1[N+](=O)[O-]`: the Potency entry was “inactive”.

`Oc1c(I)cc(I)c2cccnc12`: the Potency entry is “inactive”.

Turning to `CC(C)(CO)[C@@H](O)C(=O)NCCCO`, the Potency result is “inactive”.

On to `CC(C)n1nc(-c2cc3cc(O)ccc3[nH]2)c2c(N)ncnc21`, for which the Potency is 4.7 µM (active).

Turning to `N[C@H](Cc1c[nH]c2ccccc12)C(=O)O`, the Potency result is “inactive”.

Turning to `O=c1c(-c2ccccc2)c1-c1ccccc1`, the Potency result was “inactive”.

Regarding `COc1cc(N)c(Cl)cc1C(=O)NC1CCN(CCCOc2ccc(F)cc2)CC1OC` (stereo not given), the Potency entry was “inactive”.

As to `CCOc1ccc(NC(=O)CC(C)O)cc1` (stereo not given), the Potency entry was “inactive”.

In the case of `CCCCCCc1ccc(O)cc1O`, the Potency entry is “inactive”.

Take `C[C@@H](CN(C)C)CN1c2ccccc2Sc2ccccc21`: the Potency result is “inactive”.

Consider `OC[C@@H](O)[C@@H](O[C@@H]1O[C@H](CO)[C@H](O)[C@H](O)[C@H]1O)[C@H](O)[C@@H](O)CO`, for which the Potency entry is “inactive”.

In the case of `Cc1ccccc1C(=O)Nc1ccc(C(=O)N2CCCC(N(C)C)c3ccccc32)cc1` (stereo not given), the Potency result is “inactive”.

`Nc1nc2ncc(CNc3ccc(C(=O)N[C@@H](CCC(=O)O)C(=O)O)cc3)nc2c(=O)[nH]1`: the Potency entry is “inactive”.

`NC(CS)C(=O)O` (stereo not given): the Potency entry is “inactive”.

In the case of `CCCN1CCCC[C@H]1C(=O)Nc1c(C)cccc1C`, the Potency result was “inactive”.

Regarding `CC(Cc1cccc(C(F)(F)F)c1)NCCOC(=O)c1ccccc1` (stereo not given), the Potency result was “inactive”.

Take `COc1cccc(OC)c1C(=O)N[C@@H]1C(=O)N2[C@@H]1SC(C)(C)[C@@H]2C(=O)O`: the Potency entry was “inactive”.
